Growth data for seven molecules are collected here from the supplement of paper PMC9262897, “Low-cost anti-mycobacterial drug discovery using engineered E. coli” (Nature Communications, 2022).

Where a name gives a salt, the structure may show the parent alone. ± gives the standard deviation of the averaged measurements.

What all share (assay): growth (OD600 after 10 h); higher = more growth (less inhibition)
In assay [1] the test system is E. coli TESEC Alr+ wild-type control. Conditions: compound 0.1 mM; raw OD600 reference: median of DMSO wells 0.241, cell-free background 0.041. On the procedure:
(§1)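 TESEC Mtb Alr E. coli, or the Alr+ wild-type control, in 384-well plates with Prestwick library compounds at 0.1 mM and 1% DMSO, across arabinose induction levels of 1E3 to 1E7 nM. Growth is read as OD600 after 10 h at 37 °C in triplicate biological replicates.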

Assay [2] deals with E. coli TESEC Mtb Alr. The following applies: compound 0.1 mM. On the procedure: as §1
Another assay has as its system E. coli TESEC Mtb Asd. The following applies: compound 0.1 mM. On the procedure:
(§2)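 TESEC E. coli strains in which the native enzyme is deleted and replaced by arabinose-inducible Mtb Asd, DapB, CysH or TrpD, each grown in its selective medium. Strains were screened against the Prestwick library at 0.1 mM and 1% DMSO in 384-well format at low and high arabinose induction. Growth is read as OD600 after 10 h in triplicate.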

Assay [3] has as its system E. coli TESEC Mtb Alr. Conditions: compound 0.1 mM. On the procedure: (§3)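 TESEC Mtb Alr E. coli (ΔaraC ΔtolC ΔentC Δalr ΔdadX, arabinose-inducible Mtb Alr) or the Alr+ wild-type control strain, grown in defined M9-fructose medium without D-alanine in 96-well plates with Prestwick library compounds at 0.1 mM and 1% DMSO. Low Alr induction is 0.1 µM arabinose and high induction is 10 mM arabinose.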
This is another data set of the same source.

In another assay the test system is E. coli TESEC Mtb DapB. Conditions: compound 0.1 mM. On the procedure: as §2
For assay [4], the system named is E. coli TESEC Alr+ wild-type control. The following applies: compound 0.1 mM; raw OD600 reference: median of DMSO wells 0.49, cell-free background 0.052. On the procedure: as §3
Where [5] appears, read: arabinose 1000 nM, raw OD600 reference: median of DMSO wells 0.294, cell-free background 0.041.
The mark [6] stands for this setting: arabinose 10000 nM, raw OD600 reference: median of DMSO wells 0.264, cell-free background 0.041.
Setting [7] is: arabinose 100000 nM, raw OD600 reference: median of DMSO wells 0.201, cell-free background 0.041.
[8] abbreviates: arabinose 1000000 nM, raw OD600 reference: median of DMSO wells 0.193, cell-free background 0.041.
Where [9] appears, read: arabinose 10000000 nM, raw OD600 reference: median of DMSO wells 0.146, cell-free background 0.041.
The mark [10] stands for this setting: arabinose induction (level): High, raw OD600 reference: median of DMSO wells 0.331, cell-free background 0.041.
The mark [11] stands for this setting: arabinose induction (level): Low, raw OD600 reference: median of DMSO wells 0.417, cell-free background 0.041.
[12] abbreviates: arabinose 100 nM, raw OD600 reference: median of DMSO wells 0.413, cell-free background 0.052.
Where [13] appears, read: arabinose 10000000 nM, raw OD600 reference: median of DMSO wells […], cell-free background 0.052.

As for `C=C1CC[C@@]2(O)[C@H]3Cc4ccc(O)c5c4[C@@]2(CCN3CC2CC2)[C@H]1O5` [Nalmefene hydrochloride], the growth in assay [1] turned out to be 0.238 ± 0.013; in the assay with E. coli TESEC Mtb Alr [2] (setting [5]), 0.3098 ± 0.003; in the assay on E. coli TESEC Mtb Alr [2] (setting [6]), 0.274 ± 0.0086; in the assay on E. coli TESEC Mtb Alr [2] (setting [7]), 0.157 ± 0.0079; in the assay on E. coli TESEC Mtb Alr [2] (setting [8]), 0.19 ± 0.005; in the assay on E. coli TESEC Mtb Alr [2] (setting [9]) it was 0.1356 ± 0.0009. Moreover, the growth in the assay with E. coli TESEC Mtb Asd (setting [10]) was 0.193 ± 0.041; in the assay with E. coli TESEC Mtb Asd (setting [11]) it was 0.328 ± 0.08; with E. coli TESEC Mtb Alr [3] (setting [12]), 0.425 ± 0.007; in the assay with E. coli TESEC Mtb Alr [3] (setting [13]) it was 0.327 ± 0.022.
`CN1CCN(C(=O)OC2c3nccnc3C(=O)N2c2ccc(Cl)cn2)CC1` (centres undefined) [Zopiclone]: the growth is 0.222 ± 0.0047 in assay [1]; 0.284 ± 0.0071 in the assay on E. coli TESEC Mtb Alr [2] (setting [5]); 0.246 ± 0.0053 in the assay with E. coli TESEC Mtb Alr [2] (setting [6]); 0.183 ± 0.011 in the assay on E. coli TESEC Mtb Alr [2] (setting [7]); 0.18 ± 0.0087 with E. coli TESEC Mtb Alr [2] (setting [8]); 0.138 ± 0.0054 in the assay on E. coli TESEC Mtb Alr [2] (setting [9]). For the same molecule, the growth in the assay on E. coli TESEC Mtb Asd (setting [10]) came to 0.291 ± 0.062; with E. coli TESEC Mtb Asd (setting [11]), 0.358 ± 0.056; in the assay on E. coli TESEC Mtb Alr [3] (setting [12]), 0.417 ± 0.009; in the assay on E. coli TESEC Mtb Alr [3] (setting [13]) it was 0.357 ± 0.01.
Regarding `C[N+]1([O-])[C@@H]2C[C@@H](OC(=O)[C@H](CO)c3ccccc3)C[C@H]1[C@@H]1O[C@@H]12` (some centres undefined) [Scopolamin-N-oxide hydrobromide], the growth was determined as 0.262 ± 0.013 in assay [1]; 0.3 ± 0.013 in the assay with E. coli TESEC Mtb Alr [2] (setting [5]); 0.28 ± 0.0081 with E. coli TESEC Mtb Alr [2] (setting [6]); 0.24 ± 0.027 in the assay with E. coli TESEC Mtb Alr [2] (setting [7]); 0.19 ± 0.0068 in the assay on E. coli TESEC Mtb Alr [2] (setting [8]); 0.165 ± 0.0072 with E. coli TESEC Mtb Alr [2] (setting [9]). Moreover, the growth worked out at 0.334 ± 0.068 in the assay on E. coli TESEC Mtb Asd (setting [10]); 0.408 ± 0.035 in the assay on E. coli TESEC Mtb Asd (setting [11]); 0.221 ± 0.012 in the assay on E. coli TESEC Mtb DapB (arabinose induction (level): High, raw OD600 reference: median of DMSO wells […], cell-free background 0.041); 0.257 ± 0.025 in the assay with E. coli TESEC Mtb DapB (arabinose induction (level): Low, raw OD600 reference: median of DMSO wells 0.227, cell-free background 0.041); 0.411 ± 0.021 in the assay with E. coli TESEC Mtb Alr [3] (setting [12]); 0.347 ± 0.018 in the assay with E. coli TESEC Mtb Alr [3] (setting [13]).
For `C[C@@]12N[C@@H](Cc3ccccc31)c1ccccc12` [(-)-MK 801 hydrogen maleate], the growth was found to be 0.226 ± 0.014 in assay [1]; 0.29 ± 0.013 in the assay with E. coli TESEC Mtb Alr [2] (setting [5]); 0.247 ± 0.0096 with E. coli TESEC Mtb Alr [2] (setting [6]); 0.138 ± 0.0052 in the assay on E. coli TESEC Mtb Alr [2] (setting [7]); 0.113 ± 0.0073 in the assay on E. coli TESEC Mtb Alr [2] (setting [8]); 0.132 ± 0.0029 in the assay with E. coli TESEC Mtb Alr [2] (setting [9]). The growth in the assay with E. coli TESEC Mtb Asd (setting [10]) was determined as 0.244 ± 0.014; in the assay with E. coli TESEC Mtb Asd (setting [11]), 0.514 ± 0.039; in assay [4] it was 0.564 ± 0.017; with E. coli TESEC Mtb Alr [3] (setting [12]), 0.412 ± 0.017; with E. coli TESEC Mtb Alr [3] (setting [13]) it was 0.2863 ± 0.0016.
For the molecule `Clc1ccc(C(OCCN2CCCCC2)c2ccccc2)cc1` (centres undefined) [Cloperastine hydrochloride], the growth in assay [1] was 0.186 ± 0.0072; in the assay with E. coli TESEC Mtb Alr [2] (setting [5]), 0.232 ± 0.0029; in the assay with E. coli TESEC Mtb Alr [2] (setting [6]), 0.2462 ± 0.0014; in the assay with E. coli TESEC Mtb Alr [2] (setting [7]), 0.174 ± 0.0052; with E. coli TESEC Mtb Alr [2] (setting [8]), 0.0487 ± 0.0015; in the assay with E. coli TESEC Mtb Alr [2] (setting [9]), 0.0546 ± 0.00059. Besides, the growth in the assay with E. coli TESEC Mtb Asd (setting [10]) was found to be 0.113 ± 0.002; in the assay with E. coli TESEC Mtb Asd (setting [11]), 0.154 ± 0.0084; with E. coli TESEC Mtb Alr [3] (setting [12]) it was 0.4058 ± 0.0039; with E. coli TESEC Mtb Alr [3] (setting [13]), 0.147 ± 0.085.
With `COc1cc([C@@H]2c3cc4c(cc3[C@H](O)[C@H]3COC(=O)[C@H]23)OCO4)cc(OC)c1OC` [Podophyllotoxin], the growth was found to be 0.222 ± 0.0075 in assay [1]; 0.298 ± 0.016 with E. coli TESEC Mtb Alr [2] (setting [5]); 0.271 ± 0.0092 with E. coli TESEC Mtb Alr [2] (setting [6]); 0.168 ± 0.012 with E. coli TESEC Mtb Alr [2] (setting [7]); 0.163 ± 0.0082 with E. coli TESEC Mtb Alr [2] (setting [8]); 0.1495 ± 0.0008 in the assay on E. coli TESEC Mtb Alr [2] (setting [9]). Besides, the growth in the assay on E. coli TESEC Mtb Asd (setting [10]) was 0.443 ± 0.027; with E. coli TESEC Mtb Asd (setting [11]), 0.46 ± 0.053; in assay [4], 0.545 ± 0.085; with E. coli TESEC Mtb Alr [3] (setting [12]), 0.403 ± 0.015; in the assay with E. coli TESEC Mtb Alr [3] (setting [13]), 0.298 ± 0.0059.
As to `CCC(=O)O[C@H]1CC[C@H]2[C@@H]3CCC4=CC(=O)CC[C@]4(C)[C@H]3CC[C@]12C` [Testosterone propionate], the growth turned out to be 0.157 ± 0.016 in assay [1]; 0.145 ± 0.0086 in the assay on E. coli TESEC Mtb Alr [2] (setting [5]); 0.261 ± 0.0051 with E. coli TESEC Mtb Alr [2] (setting [6]); 0.12 ± 0.0075 in the assay on E. coli TESEC Mtb Alr [2] (setting [7]); 0.107 ± 0.0037 in the assay with E. coli TESEC Mtb Alr [2] (setting [8]); 0.117 ± 0.015 in the assay with E. coli TESEC Mtb Alr [2] (setting [9]). For the same molecule, the growth was 0.336 ± 0.065 with E. coli TESEC Mtb Asd (setting [10]), 0.454 ± 0.04 in the assay with E. coli TESEC Mtb Asd (setting [11]), 0.269 ± 0.18 with E. coli TESEC Mtb Alr [3] (setting [12]) and 0.148 ± 0.025 with E. coli TESEC Mtb Alr [3] (setting [13]).
